Source: PubChem BioAssay
Sampled rows, rich in hits. Any-hit rate of the full collection: about 1.1%.
LAP4-GFP MLPCN: alters LAP4-GFP fluorescence in TOR pathway yeast screen | GFP response vs DMSO, % at 10 µM | 320,000 tested, 0.34% active | S. cerevisiae LAP4-GFP multiplex, flow cytometry GFP, 3 h; median GFP as percent of DMSO wells | AID 2023;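 active = GFP response vs DMSO above a set limit, about the screen mean plus 3 SD, cut at about 150% in these data; inconclusive = under 70 cell events counted for the yeast strain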
CIT2-GFP yeast: alters CIT2-GFP fluorescence in TOR pathway yeast screen; S. cerevisiae CIT2-GFP strain, flow cytometry, 3 h; 100 means same as DMSO wells; AID 2029; GFP response vs DMSO, % at 10 µM; 320,000 tested, 0.065% active;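 active = GFP response relative to DMSO above a set limit, near the screen mean plus 3 SD, cut at about 150% in these data; inconclusive = Fewer than 70 cells measured for a yeast strain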;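 also: ratio of well median GFP fluorescence to mean of DMSO wells on the plate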
VLA-4 inh: inhibition in a human VLA-4 binding assay | VLA-4 expressing cells, ligand binding flow cytometry | inhibition, % (about 7 µM as worked out from the volumes in the protocol) | 330,000 tested, 0.2% active | AID 2557; in the data active = inhibition above about 50%
MEP2-GFP yeast: modulators of TOR pathway MEP2-GFP in S. cerevisiae | S. cerevisiae MEP2-GFP strain, flow cytometry GFP, 3 h; 100% = DMSO control level | GFP response vs DMSO, % at 10 µM | 330,000 tested, 0.51% active | AID 2016;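 active = GFP response versus DMSO above a set limit, roughly screen mean plus 3 SD, cut at about 180% in these data; inconclusive = fewer than 70 cells counted for a yeast strain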;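 also: median GFP fluorescence of the barcode-gated MEP2-GFP cells per well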
AGP1 TOR yeast: modulators of TOR pathway AGP1-GFP in S. cerevisiae. S. cerevisiae AGP1-GFP multiplex flow cytometry, 3 h; GFP as percent of DMSO wells. GFP response vs DMSO, % at 10 µM. 320,000 tested, 0.02% active. AID 2066;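 active = GFP response relative to DMSO above a set limit, near screen average plus 3 SD, cut at about 150% in these data; inconclusive = fewer than 70 cells counted for the yeast strain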;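 also: median GFP channel fluorescence of the gated AGP1 strain per well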
RPL19A-GFP yeast: alters RPL19A-GFP fluorescence in TOR pathway yeast screen; percent response vs DMSO, % at 10 µM; AID 2025; 330,000 tested, 0.3% active; S. cerevisiae RPL19A-GFP strain, flow cytometry, 3 h; active compounds read low;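 active = percent response vs DMSO below 50%; inconclusive = fewer than 70 events counted for the yeast strain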;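 also: median channel GFP fluorescence of the barcoded RPL19A-GFP strain; lower means less RPL19A-GFP as with rapamycin TOR inhibition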
A number is an active result; - = inactive; ? = inconclusive; . = no result given; [ ] = another dose, or the depositor's remark.

SMILES | LAP4-GFP MLPCN | CIT2-GFP yeast | VLA-4 inh | MEP2-GFP yeast | AGP1 TOR yeast | RPL19A-GFP yeast
Cc1cc(S(=O)(=O)NC2CC(C)(C)NC(C)(C)C2)c(Cl)cc1Cl | - | - | - | - | - | -
CCCN1C(=O)c2cc(C(=O)Nc3ccc(OC)cc3OC)ccc2C1Nc1ccc(OC)cc1OC (stereo not drawn) | - | ? | - | 261[may fluoresce violet] | - | -
CC1CCCN(S(=O)(=O)c2ccc(NC(=O)CNC3CCCC3)cc2)C1 (stereo not drawn) | - | ? | - | 315.1[may fluoresce violet] | - | -
Cc1c(C(=O)N2CCN(Cc3ccccc3)CC2)oc2c1C(=O)CC(C)(C)C2 | - | - | - | - | - | -
COc1ccc(NC(=O)CSc2nc(N)c(C#N)cc2C#N)cc1 | - | - | - | - | - | -
CC1(C)CNC(=O)CC(C)(C)N1 | - | ? | - | 186.4[may fluoresce violet] | - | -
CCOC(=O)Cn1c(=O)c(F)cn(Cc2ccc(OC)c([N+](=O)[O-])c2)c1=O | - | - | - | - | - | -
Cc1ccc(C(=O)N2CCC(C(=O)c3c(C)cc(C)cc3C)CC2)cc1 | - | - | - | - | - | -
Cc1[nH][nH]c(=O)c1C(c1ccc(N(C)C)c(Br)c1)c1c(C)[nH][nH]c1=O | 172.2 | - | - | - | - | -
COc1cccc2c1OCC(C(=O)Nc1nccs1)=C2 | - | - | - | - | - | -
O=c1c2c(-c3ccc(Cl)cc3)csc2ncn1/N=C/c1cccc([N+](=O)[O-])c1O | 201.2 | - | - | 575.3 | - | -
Cc1ccc(S(=O)(=O)Nc2c(NC3CCCCC3)c3ccccc3oc2=O)c(C)c1 | - | - | - | - | - | -
O=C(Nc1nc2c(Br)cccc2s1)C1CC1 | - | - | - | - | - | -
OCC1OC(n2cnc3c(NC4CCCC4)ncnc32)C(O)C1O (stereo not drawn) | - | - | - | - | - | -
S=P(N1CC1)(N1CC1)N1CC1 | - | - | - | - | - | -
Cc1cc(C)nc(N2CCN(C(=O)CCC(=O)Nc3nnc(C(C)C)s3)CC2)n1 | - | ? | - | 710[may fluoresce violet] | - | 47[may fluoresce violet]
CCN(CC)S(=O)(=O)c1ccc(O)c(C(=O)OCC(=O)NC2CCCC2)c1 | - | - | - | 185 | - | -
Cc1coc2c1c(C)cc1oc(=O)c(CC(=O)NCCCN3CCCC3=O)c(C)c12 | - | - | - | - | - | -
O=C(COC(=O)C1CCN(c2ccc(C(F)(F)F)cn2)CC1)Nc1cccc(F)c1 | 152 | - | - | - | - | -
Cc1c(N(C)S(=O)(=O)c2cc(C(=O)NCC3CCCO3)ccc2Cl)c(=O)n(-c2ccccc2)n1C (stereo not drawn) | - | - | - | - | - | -
Cc1cc(C(=O)N2CCCC(N3CCN(c4cccc(Cl)c4)CC3)C2)nc(C)n1 (stereo not drawn) | ? | ? | - | ? | ? | 39[may fluoresce violet]
O=S(=O)(Nc1ccccn1)c1cc(Cl)ccc1Cl | - | - | - | - | - | -
COc1ccc(C(=O)Nc2ccccc2C(=O)NC(Cc2ccc(O)cc2)C(=O)NNC(=O)c2ccccc2)cc1 (stereo not drawn) | - | - | - | - | - | -
Cc1cc(=O)oc2c(CN3CCCC3)c(O)ccc12 | - | ? | - | 659.0[may fluoresce violet] | ? | 42.4[may fluoresce violet]
CCCCCCCCOc1ccc(C2OC34CCCCC3C(C#N)(C#N)C2(C#N)C(=N)O4)cc1 (stereo not drawn) | - | ? | - | 376.4[may fluoresce violet] | - | 49.4[may fluoresce violet]
SMILES | LAP4-GFP MLPCN | CIT2-GFP yeast | VLA-4 inh | MEP2-GFP yeast | AGP1 TOR yeast | RPL19A-GFP yeast
CCc1c(C)c2ccc(OCC(=O)N(C)C)c(C)c2oc1=O | - | - | - | - | - | -
Cc1ccc(-c2cc(C(=O)N3CCN(c4ccccc4O)CC3)c3ccccc3n2)o1 | - | - | - | - | - | -
CCc1ccc(N/C(=N/c2nc(C)cc(C)n2)NC(C)=O)cc1 | - | - | - | - | - | -
Cc1ccnc(NC(=O)Nc2ccc(F)cc2)c1 | - | ? | - | 175.0[may fluoresce violet] | - | -
Nc1cccc2nc3ccccc3cc12 | ? | ? | - | ? | ? | 14[may fluoresce violet]
O=C(Nc1ccc(Br)cc1)Nn1cnnc1 | - | - | - | - | - | -
O=C1/C(=C/c2ccccn2)COc2ccccc21 | 152 | - | - | - | - | -
c1ccc2nc3c(nc2c1)[nH]c1ccccc13 | - | ? | - | 503[may fluoresce violet] | ? | 41[may fluoresce violet]
O=S(=O)(NCC1CCN(c2ccc(S(=O)(=O)N3CCOCC3)cc2)CC1)c1ccc(F)cc1 | - | - | - | - | - | -
CC(=O)N/C(N)=N/c1nc2cc([N+](=O)[O-])ccc2o1 | - | - | - | - | - | -
O=C(c1ccc2c(c1)OCO2)N1CCCc2ccccc21 | - | - | - | - | - | -
COc1ccc(C(=O)NC(=S)Nc2ccc(CN3CCOCC3)cc2)cc1 | 151.0 | - | - | - | - | -
O=c1cc(N2CCCCC2)[nH]c(=O)n1C1CCCCC1 | - | - | - | - | - | -
O=C(CCN1C(=O)C2CC=CCC2C1=O)Nc1cccc(S(=O)(=O)N2CCCCC2)c1 (stereo not drawn) | - | - | - | - | - | -
COC(=O)Cc1csc(Nc2ccc(F)c(Cl)c2)n1 | 196 | - | - | - | - | -
CCOc1ccc(S(=O)(=O)NCC2CCCO2)c2ccccc12 (stereo not drawn) | - | ? | - | - | - | 47[may fluoresce violet]
CN(C)CCOC(=O)/C(=C/c1cn(C)c2ccccc12)NC(=O)c1ccccc1 | - | ? | - | 296.2[may fluoresce violet] | ? | 45.2[may fluoresce violet]
O=C(c1ccccc1[N+](=O)[O-])n1cnc2ccccc21 | - | 156.8 | - | - | - | -
O=C(O)CSc1nc2ccccc2n1Cc1ccccc1 | - | ? | - | 352.2[may fluoresce violet] | - | -
Cc1cc(S(=O)(=O)NCc2ccccc2)ccc1OCC(=O)NCc1cccnc1 | - | ? | - | 224.0[may fluoresce violet] | ? | 45.5[may fluoresce violet]
CCc1nnc2n1N=C(c1ccc(Cl)cc1)CS2 | - | ? | - | 744.2[may fluoresce violet] | ? | 29.4[may fluoresce violet]
Cc1cc(S(=O)(=O)NCc2ccccc2)ccc1OCC(=O)NCc1ccccn1 | - | - | - | - | - | -
O=C(CN1CCN(S(=O)(=O)c2ccc3ccccc3c2)CC1)Nc1ccc2c(c1)CCC2 | - | ? | - | 250[may fluoresce violet] | ? | 30[may fluoresce violet]
O=c1[nH]c(NCCO)c(N=Cc2ccccc2)c(=O)[nH]1 | - | ? | - | 213.4[may fluoresce violet] | ? | -
CC(=O)Nc1ccc(C(=O)OCC(=O)N2CCC(Cc3ccccc3)CC2)cc1 | - | - | - | - | - | -
O=C(c1ccc2c(c1)OCO2)N1CCc2ccccc21 | - | ? | - | 294.0[may fluoresce violet] | ? | -
O=S(=O)(c1ccc(Cl)cc1)c1snnc1-c1ccccc1 | 165 | - | - | - | . | -
O=C(NCC(O)c1ccc([N+](=O)[O-])cc1)C1=COCCO1 (stereo not drawn) | - | - | - | - | - | -
Cc1cccn2c(=O)c3cc(C(=O)NC4CCCC4)c(=N)n(CC4CCCO4)c3nc12 (stereo not drawn) | - | ? | - | 548.5[may fluoresce violet] | - | -
